These results are taken from PubChem BioAssay.

The first experiment relates to Plasmodium falciparum Sir2 (PF13_0152, Sir2A). The experiment in a line: pfSir2 binders on small-molecule microarrays, primary screen, biochemical, small-molecule microarray, 635 nm fluorescence (AID 1098).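 Note: score merges spot fluorescence intensity with its signal-to-noise ratio.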 Particulars: small-molecule microarray binding, fluorescence 635 nm; higher = more signal.
For `CCOC(=O)C1=CC[C@@H](c2ccccc2)N(S(=O)(=O)c2ccc(C)cc2)C1`, the composite z-score was found to be 0.243.

`CCOC(=O)[C@H]1C/C=C/C[C@H](C(=O)OCC)C(=O)O[C@H]2[C@@H](OC)O[C@H](CO)[C@@H](OC(=O)Nc3ccc(OC)cc3)[C@@H]2OC1=O` registered a composite z-score of 0.692.

As for `COC(=O)[C@H](Cc1ccccc1)N1CC(/C=C/C2CC2)=C[C@@H]1[C@@H](O)Cc1ccccc1`, the composite z-score is 1.01.

`Cc1ccc(F)cc1S(=O)(=O)N[C@@H]1CCN(Cc2ccc(Oc3ccccc3)cc2)C1` showed a composite z-score of 0.499.

Turning to `COCCOC(=O)N1C(=O)[C@@]2(c3cc(C#Cc4ccc(OC)cc4)ccc31)[C@H](C(=O)NC[C@H](O)c1ccccc1)[C@H]1C(=O)O[C@H](c3ccccc3)[C@H](c3ccccc3)N1[C@@H]2c1ccc(O)cc1`, the composite z-score is 0.557.

With `CN(C)CCCNC(=O)[C@@H]1c2ccccc2C(=O)N(CC23CC4CC(CC(C4)C2)C3)[C@H]1c1ccc(CO)cc1`, the composite z-score worked out at 1.15.

The compound `CCOC(=O)[C@@H]1[C@@H]2C(=O)N(CC)C(=O)[C@@H]2C[C@@H]1Sc1ccccc1` had a composite z-score of 0.667.

Compound `CC(C)C(=C=CC[C@@H](O)c1ccccc1OCCO)C[C@@H](O)COCc1ccccc1` came in with a composite z-score of 1.23.

Test system in another experiment: not listed separately
In words: small-molecule microarray binders of probe aDKK1, primary screen, biochemical, biotinylated probe, 635/667 nm fluorescence (AID 1099).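 Note: score merges 667nm spot fluorescence with signal to noise across triplicate slides; reference of the scale not given here.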 The conditions noted are these: higher = more signal.
On to `CC(C)C(O)C1C=CC2C(=O)N(C)C(=O)C2N1Nc1ccccc1` (centres undefined), for which the composite z-score turned out to be 1.36.

Compound `Cc1c(NC(=O)/C(C#N)=C/C=C/c2ccc(N(C)C)cc2)c(=O)n(-c2ccccc2)n1C` registered a composite z-score of 0.735.

Compound `COc1cc(CO)cc(I)c1O[C@H]1C=C(C(=O)NCCO)C[C@@H](N(Cc2ccc(F)cc2)C(=O)C2CCCO2)[C@@H]1O` (some centres undefined) had a composite z-score of -0.139.

The compound `O=C1C[C@@](C(=O)NCC(F)(F)F)(c2ccc([N+](=O)[O-])cc2)[C@@H](c2ccc(CO)cc2)N1C1CCCCC1` showed a composite z-score of 0.74.

Take `COC(=O)Cn1c(C(=O)N2CCCC2)cc2c1C[C@H]1CN(C(=O)c3ccccc3)[C@@](Cc3ccc(F)cc3)(C(=O)OC)[C@@H]21`: the composite z-score turned out to be 0.222.

Take `O=C(CS)NCCCCCCNC(=O)[C@H]1C[C@H]2C(=O)N[C@@H](Cc3ccccc3)C(=O)N2[C@H]1c1cccc(OCCO)c1`: the composite z-score is -0.0581.

Consider `COc1cc2c(cc1OC)CN(C(=O)[C@H]1[C@@H]3C(=O)O[C@@H](c4ccccc4)[C@@H](c4ccccc4)N3[C@@H](c3ccc(OCCO)cc3)[C@]13C(=O)Nc1ccc(C#CC4(O)CCCCCC4)cc13)CC2`, for which the composite z-score stood at 1.59.

On to `O=C1O[C@H](c2ccccc2)[C@H](c2ccccc2)N2[C@H]1[C@@H](C(=O)O)[C@]1(C(=O)Nc3ccccc31)[C@H]2c1ccc(O)cc1`, for which the composite z-score is -0.391.

`CC(=O)N1Cc2ccccc2C[C@]2(N=C(c3ccc(OCCCO)cc3)O[C@@H]2c2ccccc2)C1=O`: the composite z-score was found to be 0.835.

In turn, `Cc1ccc(S[C@]2(C(=O)O)CC(=O)N(Cc3ccccc3Cl)[C@@H]2c2ccc(CO)cc2)cc1` yielded a composite z-score of 0.505.

As to `COc1c(C)cc(-c2cc3c(c(-c4ccccc4)n2)[Si](C(C)C)(C(C)C)OC3)cc1C`, the composite z-score was 0.068.

Turning to `O=C(CCCCCCC(=O)Nc1ccccc1)N/N=C/c1ccccc1`, the composite z-score is -0.176.

Turning to `CCOC(=O)C[C@H]1[C@H](OC(=O)Cc2ccc3c(c2)OCO3)[C@@H](NC(=O)C2CCCCC2)c2cc(OCCCO)ccc2N1C(=O)c1ccc2ccccc2n1`, the composite z-score came out at 0.034.

As to `O=C(NC1CC1)[C@@H]1c2ccccc2C(=O)N(Cc2ccccc2)[C@H]1c1ccc(CO)cc1`, the composite z-score is -0.474.

Compound `NC(N)=NCc1cn(CCc2c[nH]c3ccccc23)nn1` had a composite z-score of 0.0191.

For `COCCCNC(=O)[C@@]1(Sc2ccc(C)cc2)CC(=O)N(Cc2cc(C(F)(F)F)cc(C(F)(F)F)c2)[C@@H]1c1ccc(CO)cc1`, the composite z-score was -0.0248.

In turn, `O=C1O[C@@H](c2ccccc2)[C@@H](c2ccccc2)N2[C@@H](c3ccc(O)cc3)[C@]3(C(=O)Nc4ccc(C#CC5=CCCCC5)cc43)[C@@H](C(=O)N3CCN(c4ncccn4)CC3)[C@H]12` returned a composite z-score of -0.446.

`COCCOC(=O)N1C(=O)[C@@]2(c3cc(C#CC4=CCCCC4)ccc31)[C@H](c1ccccc1OCCO)N1[C@H](c3ccccc3)[C@H](c3ccccc3)OC(=O)[C@H]1[C@@H]2C(=O)N1CCc2cc(OC)c(OC)cc2C1` displayed a composite z-score of -0.636.

`CC[C@H]1C2=C3C(CC[C@H]4C(OCc5ccc(F)cc5C(F)(F)F)OC[C@](C)([C@@H]34)N(C(=O)OC(C)(C)C)C2)C2COC(=O)OCC21` (some centres undefined) registered a composite z-score of 0.817.

On to `CO[C@H]1O[C@H](CO)[C@@H](OC(=O)Nc2ccccc2-c2ccccc2)[C@H](OC(=O)Nc2ccc3c(c2)OCO3)[C@@H]1OC(=O)Nc1ccc2c(c1)OCO2`, for which the composite z-score was 0.198.

The compound `COCCCNC(=O)[C@@]1(Sc2ccc(C)cc2)CC(=O)N(C2Cc3ccccc3C2)[C@@H]1c1ccc(CO)cc1I` had a composite z-score of 0.59.

In turn, `Cc1ccc(S[C@]2(C(=O)NCc3ccccc3)CC(=O)N(C(C)C)[C@@H]2c2ccc(CO)cc2I)cc1` had a composite z-score of 0.378.

With `CC(C)C(O)C1C=CC2C(=O)N(C)C(=O)C2N1N(c1ccccc1)c1ccccc1` (centres undefined), the composite z-score turned out to be 0.185.

`O=C1OCC=C[C@H]2OC34C=CCN(Cn5nnc6ccccc65)C(=O)[C@H]3N(CCCCCCO)C(=O)[C@@H]4[C@@H]12` (some centres undefined) returned a composite z-score of 0.0374.

Consider `COC(=O)[C@@]1(Cc2ccccc2)[C@H]2c3cc(C(=O)N4CCCC4)n(Cc4cc(F)cc5c4OCOC5)c3C[C@H]2CN1C(=O)c1ccccc1`, for which the composite z-score came out at 0.513.

In the case of `O=C(O)[C@H](Cc1ccccc1)n1cc(-c2ccccn2)nn1`, the composite z-score is -0.22.

`CN(C)CCCNC(=O)[C@@]1(c2ccc([N+](=O)[O-])cc2)CC(=O)N(CC23CC4CC(CC(C4)C2)C3)[C@@H]1c1ccc(CO)cc1` showed a composite z-score of 0.774.

In the case of `CCOC(=O)C[C@H]1[C@H](OC(=O)c2ccc(-c3ccccc3)cc2)[C@@H](NC(=O)c2ccc3ccccc3n2)c2cc(OCCCO)ccc2N1C(=O)c1ccccc1`, the composite z-score is 0.048.

The compound `CCOC(=O)C1=CC[C@@H](c2ccccc2)N(S(=O)(=O)c2ccc(C)cc2)C1` displayed a composite z-score of 0.617.

`CCOC(=O)[C@H]1C/C=C/C[C@H](C(=O)OCC)C(=O)O[C@H]2[C@@H](OC)O[C@H](CO)[C@@H](OC(=O)Nc3ccc(OC)cc3)[C@@H]2OC1=O` came in with a composite z-score of 0.481.

The compound `COC(=O)[C@H](Cc1ccccc1)N1CC(/C=C/C2CC2)=C[C@@H]1[C@@H](O)Cc1ccccc1` came in with a composite z-score of 0.0175.

As for `Cc1ccc(F)cc1S(=O)(=O)N[C@@H]1CCN(Cc2ccc(Oc3ccccc3)cc2)C1`, the composite z-score was -0.392.

As to `COCCOC(=O)N1C(=O)[C@@]2(c3cc(C#Cc4ccc(OC)cc4)ccc31)[C@H](C(=O)NC[C@H](O)c1ccccc1)[C@H]1C(=O)O[C@H](c3ccccc3)[C@H](c3ccccc3)N1[C@@H]2c1ccc(O)cc1`, the composite z-score worked out at 0.139.

Compound `CN(C)CCCNC(=O)[C@@H]1c2ccccc2C(=O)N(CC23CC4CC(CC(C4)C2)C3)[C@H]1c1ccc(CO)cc1` showed a composite z-score of -0.46.

On to `CCOC(=O)[C@@H]1[C@@H]2C(=O)N(CC)C(=O)[C@@H]2C[C@@H]1Sc1ccccc1`, for which the composite z-score worked out at 0.19.

As to `CC(C)C(=C=CC[C@@H](O)c1ccccc1OCCO)C[C@@H](O)COCc1ccccc1`, the composite z-score was found to be 0.469.
